Measurements published in PubChem BioAssay (NCATS).
Where “and” joins values, the source holds several entries; their conditions need not be identical. Equal entries are not always repeated. Results filed as inconclusive are left out. Where a call stands in place of a potency, no number is given. A structure can be active in one record and inactive in another. Calls of active or inactive are those of the source. Unless noted, calls come from the whole dose curve; as a rule, active = well fitted curve in the direction sought with a large enough effect; inconclusive = small, poorly fitted or top-dose-only effect, or another doubt; inactive = no such curve, though single readings can be large; an effect the other way counts as inactive or inconclusive.

How the values were obtained:
[1] = biological target: Cytochrome P450 2C9 (Homo sapiens) (UniProt P11712); experiment: qHTS Assay for Inhibitors and Substrates of Cytochrome P450 2C9 (AID 883); note: potency is the fitted concentration of half-maximal effect; nearly all actives have a fitted effect of over 60% in size
Outline: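 Turnover of Luciferin-H (100uM, KM) by 10nM human CYP2C9 was measured over 60 min at 37C with NADPH regeneration; inhibitors and some substrates reduce luminescence. Data normalized to sulphaphenazole 57uM.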

[2] = biological target: Cytochrome P450 3A4 (Homo sapiens) (UniProt P08684); experiment: qHTS Assay for Inhibitors and Substrates of Cytochrome P450 3A4 (AID 884); note: potency is the fitted concentration of half-maximal effect; nearly all actives have a fitted effect of over 50% in size
Outline: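 20 nM human CYP3A4 with 25 uM Luciferin-PPXE (at KM) in 200 mM KPO4, preincubated 10 min with compound; NADPH regeneration started a 60 min RT reaction. Luciferin detected by luminescence, normalized to 57 uM ketoconazole as full inhibition.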

[3] = biological target: Cytochrome P450 3A4 (Homo sapiens) (UniProt P08684); experiment: qHTS Assay for Activators of Cytochrome P450 3A4 (AID 885); note: nearly all actives have a fitted effect of over 65% in size
Outline: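 Steps: enzyme/substrate mix dispensed; compound added, 10 min RT; NADPH regeneration solution added, 60 min RT; luciferin detection buffer stops reaction; 20 min later luminescence measured.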

[4] = biological target: Cytochrome P450 2D6 (Homo sapiens) (UniProt P10635); experiment: qHTS Assay for Inhibitors and Substrates of Cytochrome P450 2D6 (AID 891); note: potency is the fitted concentration of half-maximal effect; nearly all actives have a fitted effect of over 60% in size
Outline: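 Human CYP2D6 (5 nM) with 30 uM Luciferin-ME EGE (at Km) in 100 mM KPO4, compound preincubated 10 min, then NADPH regeneration system for 60 min at room temperature. Luciferin read by luminescence; normalized to 1.43 uM quinidine.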

[5] = biological target: Muscarinic acetylcholine receptor M1 (Rattus norvegicus) (UniProt P08482); experiment: qHTS Assay for Antagonists of Acetylcholine Muscarinic M1 Receptor: Kinetic Measurement of Intracellular Calcium Response (AID 943); note: nearly all actives have a fitted effect of over 75% in size; note: potency is the fitted concentration of half-maximal effect
Outline: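 Intracellular calcium flux, recorded with Fluo-4 in a kinetic plate reader, served as signal; the response to carbachol at EC80 (100 nM final) was taken as maximal over minimal fluorescence after a 10 min compound pre-incubation in rat M1-CHO cells.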

[6] = biological target: Muscarinic acetylcholine receptor M1 (Rattus norvegicus) (UniProt P08482); experiment: qHTS Assay for Antagonists of Acetylcholine Muscarinic M1 Receptor: Measurement of IP-One Response (AID 944); note: nearly all actives have a fitted effect of over 75% in size; note: potency is the fitted concentration of half-maximal effect
Outline: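 Steps: plate transfected CHO-M1 cells overnight; add test compound, 10 min; add carbachol (200 nM, EC80) in stimulation buffer with LiCl; incubate 30 min; add labelled IP1 tracer and anti-IP1 antibody in lysis buffer; read HTRF after 10 min.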

[7] = biological target: Pyruvate kinase (Leishmania mexicana) (UniProt Q27686); experiment: qHTS Validation Assay for Inhibitors of Leishmania Mexicana Pyruvate Kinase (AID 945); note: potency is the fitted concentration of half-maximal effect
Outline: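 Read-out: luminescence from PKLight stop/detection reagent, data normalized to DMSO. Reaction: 0.2 nM E451W LmPYK, 0.5 mM PEP, 0.1 mM ADP, pH 7.2, 1 h room temperature.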

[8] = Confirmation and Secondary Assay for Modulators of Hemoglobin Beta Chain Splicing at IVS2 654 locus (AID 910);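 note: HeLa cells stably carrying EGFP split by mutant beta-globin IVS2-654 intron; per-well total GFP intensity by laser scanning cytometry after 2-day treatment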
Outline: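 Readout: per-well total peak green fluorescence (488 nm ex, 500–520 nm em) from objects 5–250 µm, reflecting correct splicing of an EGFP-654 reporter. Compounds were applied for 2 days at 37 °C to overnight-plated HeLa EGFP-654 cells; controls were DMSO and 500 nM IVS2-654 PNA.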

[9] = Confirmation and Secondary Assay for Modulators of Hemoglobin Beta Chain Splicing at IVS2 705 locus (AID 930);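 note: HeLa cells stably expressing the EGFP-705 splicing reporter; GFP fluorescence per well restored by corrected splicing of the IVS2-705 intron in EGFP; series mostly up to about 46 µM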
Outline: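 Secondary splice-site specificity test uses HeLa expressing CMV-driven EGFP interrupted by IVS2-705; cells were treated 2 days at 37C with 500 nM antisense PNA as positive control.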

[10] = qHTS Assay for Identification of Small Molecule Agonists for Thrombopoietin (TPO) Signaling Pathway (AID 917)
Outline: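 Murine Ba/F3 cells stably expressing human TPO receptor and a Glycoprotein IIb promoter–luciferase reporter were IL-3-starved overnight, then treated with compounds plus TPO (26 pM final, its EC50) for 24 hrs at 37 C; luminescence was read.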

[11] = qHTS Assay for Identification of Small Molecule Antagonists for NFkB Signaling Pathway (AID 895; active = well fitted inhibition curve with a large enough effect in the signal ratio, with a control signal flat, not every such curve was filed as active; the % refers to the signal ratio; note: potency is the fitted concentration of half-maximal effect)
Outline: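 Beta-lactamase reporter read-out (460 and 530 nm emission ratio, 405 nm excitation, 2 hrs substrate loading RT) after 5 hr stimulation with 10 pM TNF alpha in compound-treated NFkB-bla ME-180 cells in low-serum medium.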

[12] = qHTS Assay for Identification of Small Molecule Antagonists for Thrombopoietin (TPO) Signaling Pathway (AID 918); settings: TPO-dependent cell signaling reporter, antagonist mode; note: potency is the fitted concentration of half-maximal effect; nearly all actives have a fitted effect of over 60% in size
Outline: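 First, Ba/F3 reporter cells expressing human TPO receptor were held overnight without IL-3. Next, compound and 26 pM TPO were added. After 24 hrs incubation at 37 C, luciferase luminescence under the Glycoprotein IIb promoter was recorded.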

[13] = qHTS Assay for Identification of Small Molecule Agonists for Hypoxia Response Element Signaling Pathway (AID 914; active = well fitted activation curve with a large enough effect in the signal ratio, with a control signal flat, not every such curve was filed as active; the % refers to the signal ratio); settings: ME-180 (cervical carcinoma) HRE-bla reporter, beta-lactamase ratio, CoCl2, 17 h; stronger effect = higher value
Outline: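 qHTS titration; ME-180 HRE-bla cells; EC50 CoCl2 co-treatment, 17 h at 37 degrees Celsius; CCF4 dye, ex 405nm, em 460nm and 530nm; %Activity from ratio; AC50.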

Chain of Muscarinic acetylcholine receptor M1 (Rattus norvegicus) (P08482 whole entry, looked up): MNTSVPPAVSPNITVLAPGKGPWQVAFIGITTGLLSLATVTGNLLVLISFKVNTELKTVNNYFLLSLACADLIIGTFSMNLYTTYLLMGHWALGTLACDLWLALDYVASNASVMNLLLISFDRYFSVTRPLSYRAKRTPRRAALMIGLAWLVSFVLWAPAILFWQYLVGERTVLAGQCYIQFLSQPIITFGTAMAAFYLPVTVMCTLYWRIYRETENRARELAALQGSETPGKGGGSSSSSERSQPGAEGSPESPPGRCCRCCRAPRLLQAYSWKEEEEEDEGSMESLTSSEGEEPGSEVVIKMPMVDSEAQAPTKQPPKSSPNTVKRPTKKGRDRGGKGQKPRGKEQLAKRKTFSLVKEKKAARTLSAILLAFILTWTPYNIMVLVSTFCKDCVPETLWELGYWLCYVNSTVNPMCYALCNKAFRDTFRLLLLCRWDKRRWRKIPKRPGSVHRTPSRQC
Chain of Pyruvate kinase (Leishmania mexicana) (Q27686 2-499 E452W): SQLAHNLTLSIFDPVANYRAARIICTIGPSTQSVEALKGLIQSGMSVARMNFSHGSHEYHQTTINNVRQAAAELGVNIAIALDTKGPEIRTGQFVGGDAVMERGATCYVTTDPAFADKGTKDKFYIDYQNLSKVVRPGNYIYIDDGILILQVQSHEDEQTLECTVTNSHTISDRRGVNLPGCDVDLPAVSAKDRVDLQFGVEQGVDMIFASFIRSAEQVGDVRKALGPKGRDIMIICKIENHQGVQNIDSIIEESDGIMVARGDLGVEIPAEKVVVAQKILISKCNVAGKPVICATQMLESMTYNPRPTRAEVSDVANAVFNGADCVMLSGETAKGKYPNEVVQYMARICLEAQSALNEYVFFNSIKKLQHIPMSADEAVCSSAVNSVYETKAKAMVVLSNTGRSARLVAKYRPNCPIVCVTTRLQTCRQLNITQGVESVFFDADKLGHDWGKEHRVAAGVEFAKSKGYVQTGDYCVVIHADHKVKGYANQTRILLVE
Chain of Cytochrome P450 2D6 (Homo sapiens) (P10635 whole entry, looked up): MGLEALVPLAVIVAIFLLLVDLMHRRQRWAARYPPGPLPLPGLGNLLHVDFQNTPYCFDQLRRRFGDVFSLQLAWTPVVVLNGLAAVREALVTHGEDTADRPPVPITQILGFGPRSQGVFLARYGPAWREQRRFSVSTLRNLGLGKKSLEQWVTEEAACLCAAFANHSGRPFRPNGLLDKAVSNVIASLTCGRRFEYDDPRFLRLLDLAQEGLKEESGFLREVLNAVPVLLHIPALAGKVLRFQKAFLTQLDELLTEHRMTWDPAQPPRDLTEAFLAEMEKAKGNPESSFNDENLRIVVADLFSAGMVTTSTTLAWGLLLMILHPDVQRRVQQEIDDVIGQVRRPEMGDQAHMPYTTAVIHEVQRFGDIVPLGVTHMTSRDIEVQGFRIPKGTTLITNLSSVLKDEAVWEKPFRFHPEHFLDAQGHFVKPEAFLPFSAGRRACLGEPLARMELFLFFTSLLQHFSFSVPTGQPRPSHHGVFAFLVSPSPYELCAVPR
Chain of Cytochrome P450 3A4 (Homo sapiens) (P08684 whole entry, looked up): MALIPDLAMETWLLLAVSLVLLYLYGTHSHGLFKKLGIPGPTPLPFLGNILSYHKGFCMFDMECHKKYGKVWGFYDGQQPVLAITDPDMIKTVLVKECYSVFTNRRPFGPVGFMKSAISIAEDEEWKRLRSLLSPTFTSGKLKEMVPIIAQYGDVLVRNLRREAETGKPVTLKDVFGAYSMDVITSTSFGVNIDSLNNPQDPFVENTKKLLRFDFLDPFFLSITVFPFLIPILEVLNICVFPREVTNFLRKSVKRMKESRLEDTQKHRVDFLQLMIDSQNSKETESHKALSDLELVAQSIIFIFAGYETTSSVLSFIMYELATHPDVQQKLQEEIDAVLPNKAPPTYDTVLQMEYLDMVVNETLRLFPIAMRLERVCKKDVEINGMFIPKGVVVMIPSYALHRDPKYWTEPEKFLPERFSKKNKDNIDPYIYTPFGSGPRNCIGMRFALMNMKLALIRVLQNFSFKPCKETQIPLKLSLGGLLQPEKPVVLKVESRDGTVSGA
Chain of Cytochrome P450 2C9 (Homo sapiens) (P11712 whole entry, looked up): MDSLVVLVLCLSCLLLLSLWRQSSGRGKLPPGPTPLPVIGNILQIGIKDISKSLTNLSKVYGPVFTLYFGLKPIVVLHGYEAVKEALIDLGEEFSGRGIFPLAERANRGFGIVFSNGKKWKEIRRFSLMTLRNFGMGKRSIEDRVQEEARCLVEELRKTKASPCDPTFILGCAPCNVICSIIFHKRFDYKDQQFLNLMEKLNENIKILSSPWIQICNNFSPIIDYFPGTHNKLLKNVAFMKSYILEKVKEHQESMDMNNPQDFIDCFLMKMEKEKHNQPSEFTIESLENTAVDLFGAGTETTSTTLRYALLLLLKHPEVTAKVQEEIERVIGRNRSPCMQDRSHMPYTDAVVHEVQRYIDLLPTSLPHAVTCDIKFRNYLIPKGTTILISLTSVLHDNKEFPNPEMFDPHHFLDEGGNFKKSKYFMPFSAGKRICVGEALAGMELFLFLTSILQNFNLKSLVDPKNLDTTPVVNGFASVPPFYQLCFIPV

For O=c1c2ccccc2[se]n1-c1ccccc1, the Potency [1] was 1 µM (active) and 79.4 nM (active), the Potency [2] was 3.98 µM (active) and 25.1 µM (active) and the outcome [3] was “inactive”. The Potency [4] was 10 µM (active) and 1 µM (active), the Potency [5] was “inactive” and the Potency [6] was “inactive”. For the same compound, the Potency [7] was 10 µM (active).

For C=CCC1(C(C)CCC)C(=O)N=C(S)NC1=O (stereo unspecified), the Potency [2] was 12.6 µM (active), the outcome [3] was “inactive” and the outcome [8] was “inactive”. For the same compound, the outcome [9] was “inactive”.

For CCC(=O)O[C@@](Cc1ccccc1)(c1ccccc1)[C@@H](C)CN(C)C, the Potency [2] was 5.01 µM (active), the outcome [3] was “inactive” and the Potency [4] was 7.94 µM (active).

For N[C@@H](Cn1oc(=O)[nH]c1=O)C(=O)O, the outcome [3] was “inactive”, the Potency [10] was “inactive” and the Potency [6] was “inactive”. The Potency [7] was “inactive”.

In the case of C[CH2][Hg][S]c1ccccc1C(=O)O, the outcome [8] is reported as “inactive” and the outcome [9] is reported as “inactive”.

For CCCC(C)C1(CC)C(=O)NC(=O)NC1=O (stereo unspecified), the outcome [8] was “inactive” and the outcome [9] was “inactive”.

With CCCN(CCC)CCc1ccc(O)c(O)c1 the Potency [10] was “inactive”, the Potency [6] was “inactive” and the Potency [7] was “inactive”.

For NC(=O)CI, the outcome [3] was “inactive”, the Potency [11] was “inactive” and the Potency [12] was 3.16 µM (active). For the same compound, the Potency [5] was “inactive” and the Potency [7] was “inactive”.

In the case of CCCN1CCc2cc(O)cc3c2[C@H]1Cc1ccc(O)c(O)c1-3, the Potency [12] is reported as 10 µM (active) and the Potency [7] is reported as “inactive”.

With NCCCP(=O)(O)O the outcome [3] was “inactive”, the activation [13] was -8.81% (inactive) and the Potency [10] was “inactive”. The Potency [5] was “inactive” and the Potency [7] was “inactive”.

For N#CCCN, the Potency [11] was “inactive”, the activation [13] was 19.4% (inactive) and the Potency [10] was “inactive”. The Potency [5] was “inactive”, the Potency [6] was “inactive” and the Potency [7] was “inactive”.

With CN(N=O)c1cc(O)ccc1O the Potency [5] was “inactive”, the Potency [6] was “inactive” and the Potency [7] was “inactive”.

In the case of O=c1ccc2[nH]cc(C3=CCNCC3)c2[nH]1, the Potency [4] is reported as 2.51 µM (active).

In the case of C[N+](C)(C)CCOC(=O)CBr, the Potency [11] is reported as “inactive”, the activation [13] is reported as 16.2% (inactive) and the Potency [10] is reported as “inactive”. The Potency [6] was “inactive” and the Potency [7] was “inactive”.

In the case of CCN(CCCl)Cc1ccccc1Br, the Potency [10] is reported as “inactive” and the Potency [7] is reported as “inactive”.

With C[N+]1(C)CCN(c2ccccc2)CC1 the outcome [3] was “inactive”, the Potency [10] was “inactive” and the Potency [7] was “inactive”.

For CP(=O)(O)C1=CCNCC1, the outcome [3] was “inactive”, the Potency [10] was “inactive” and the Potency [5] was “inactive”. For the same compound, the Potency [6] was “inactive” and the Potency [7] was “inactive”.

With NCCc1ccc(S(=O)(=O)F)cc1 the Potency [11] was “inactive”, the Potency [10] was “inactive” and the Potency [6] was “inactive”. The Potency [7] was “inactive”.

With O=C(O)c1cc[c]([Hg][Cl])cc1 the Potency [11] was “inactive”, the Potency [5] was “inactive” and the Potency [6] was “inactive”. For the same compound, the Potency [7] was 3.98 µM (active).

In the case of N#CC(C#N)=Cc1cc(O)c(O)c(O)c1, the outcome [3] is reported as “inactive” and the Potency [7] is reported as “inactive”.

For OC1CCCCC1N1CCC(c2ccccc2)CC1 (stereo unspecified), the outcome [8] was “inactive” and the outcome [9] was “inactive”.

For Cc1cc(C)cc(C(=O)OC2C[C@H]3CC[C@@H](C2)N3C)c1 (stereo partly specified), the Potency [4] was 0.251 µM (active).

For NC(=O)COc1c(F)cc(SCCNS(=O)(=O)c2ccccc2)cc1F, the outcome [3] was “inactive”, the Potency [10] was “inactive” and the Potency [7] was “inactive”.

In the case of CN1CCc2cccc(Cl)c2CC1, the Potency [10] is reported as “inactive” and the Potency [7] is reported as “inactive”.

For c1ccc2c(N3CCNCC3)cccc2c1, the Potency [10] was “inactive” and the Potency [7] was “inactive”.

For NCCc1c[nH]c2ccc(C(N)=O)cc12, the Potency [11] was “inactive”, the Potency [10] was “inactive” and the Potency [6] was “inactive”. For the same compound, the Potency [7] was “inactive”.

For NC(Cc1ccc(N(CCCl)CCCl)cc1)C(=O)O (stereo unspecified), the outcome [3] was “inactive”, the outcome [8] was “inactive” and the outcome [9] was “inactive”.

With Cc1sc2ccccc2c1CC1=NCCN1 the Potency [10] was “inactive”, the Potency [5] was “inactive” and the Potency [6] was “inactive”. The Potency [7] was “inactive”.

For CCCN(CCC)[C@@H]1CCc2cccc(O)c2C1, the Potency [4] was 3.16 µM (active) and 794 nM (active), the Potency [10] was “inactive” and the Potency [5] was 3.98 µM (active) and inactive. For the same compound, the Potency [6] was 7.08 µM (active) and inactive and the Potency [7] was “inactive”.

With c1ccc2cc(CC3=NCCN3)ccc2c1 the Potency [10] was “inactive” and the Potency [7] was “inactive”.

For OCc1cnc[nH]1, the Potency [11] was “inactive”, the Potency [10] was “inactive” and the Potency [5] was “inactive”. The Potency [6] was “inactive” and the Potency [7] was “inactive”.

For CN1CCc2cc(O)cc3c2[C@H]1Cc1ccc(O)c(O)c1-3, the Potency [12] was 10 µM (active) and the Potency [7] was “inactive”.

With C[N+](C)(C)CC#CCOC(=O)Nc1cccc(Cl)c1 the Potency [10] was “inactive”, the Potency [5] was “inactive” and the Potency [6] was “inactive”. The Potency [7] was “inactive”.

In the case of Clc1ccc(N2C[C@H]3CC[C@@H](C2)N3)nn1, the Potency [11] is reported as “inactive”, the Potency [10] is reported as “inactive” and the Potency [7] is reported as “inactive”.

In the case of ClC1C(Cl)C(Cl)C(Cl)C(Cl)C1Cl (stereo unspecified), the outcome [8] is reported as “inactive” and the outcome [9] is reported as “inactive”.

In the case of C[C@H](N)CN1CCc2ccc(Br)cc21, the Potency [10] is reported as “inactive” and the Potency [7] is reported as “inactive”.

In the case of C[N+](C)(C)CC#CCN1CCCC1=O, the Potency [4] is reported as 3.98 µM (active), the Potency [10] is reported as “inactive” and the Potency [5] is reported as “inactive”. The Potency [6] was “inactive” and the Potency [7] was “inactive”.

In the case of NC(N)=NOCC[C@H](N)C(=O)O, the Potency [10] is reported as “inactive”, the Potency [6] is reported as “inactive” and the Potency [7] is reported as “inactive”.

In the case of COc1ccc2[nH]c3c(c2c1)CCNC3, the Potency [11] is reported as 5.01 µM (active), the Potency [10] is reported as “inactive” and the Potency [5] is reported as “inactive”. For the same compound, the Potency [6] was “inactive” and the Potency [7] was “inactive”.
